Screening results (PubChem)
Autofluor counter: flagged as autofluorescent in microsphere protease counterscreen; compound autofluorescence counterscreen, microsphere flow cytometry; stronger effect = higher value; fluorescence intensity (test concentration not listed); 3.1% of 360,000 active; in the data active = fluorescence intensity above about 16000; inconclusive = no clear call, values can overlap the other calls
BoNT F protease: blocks Botulinum neurotoxin F light chain protease; inhibition, % at 10 µM; 0.22% of 360,000 active; Multiplex microsphere protease cleavage assay, flow cytometry; AID 588497; in the data active = inhibition above about 35%, passing the limit was not always enough; inconclusive = no clear call, values can overlap the other calls; also: plate controls were buffer without enzyme for full effect and enzyme alone for no effect
Anthrax LF inh2: anthrax lethal factor protease inhibition; multiplex microsphere protease cleavage assay, LF; inhibition, % at 10 µM; 0.12% of 360,000 active; AID 588501; also: plate controls were buffer without enzyme for full effect and enzyme alone for no effect
Target sequence (P15917 whole entry, looked up): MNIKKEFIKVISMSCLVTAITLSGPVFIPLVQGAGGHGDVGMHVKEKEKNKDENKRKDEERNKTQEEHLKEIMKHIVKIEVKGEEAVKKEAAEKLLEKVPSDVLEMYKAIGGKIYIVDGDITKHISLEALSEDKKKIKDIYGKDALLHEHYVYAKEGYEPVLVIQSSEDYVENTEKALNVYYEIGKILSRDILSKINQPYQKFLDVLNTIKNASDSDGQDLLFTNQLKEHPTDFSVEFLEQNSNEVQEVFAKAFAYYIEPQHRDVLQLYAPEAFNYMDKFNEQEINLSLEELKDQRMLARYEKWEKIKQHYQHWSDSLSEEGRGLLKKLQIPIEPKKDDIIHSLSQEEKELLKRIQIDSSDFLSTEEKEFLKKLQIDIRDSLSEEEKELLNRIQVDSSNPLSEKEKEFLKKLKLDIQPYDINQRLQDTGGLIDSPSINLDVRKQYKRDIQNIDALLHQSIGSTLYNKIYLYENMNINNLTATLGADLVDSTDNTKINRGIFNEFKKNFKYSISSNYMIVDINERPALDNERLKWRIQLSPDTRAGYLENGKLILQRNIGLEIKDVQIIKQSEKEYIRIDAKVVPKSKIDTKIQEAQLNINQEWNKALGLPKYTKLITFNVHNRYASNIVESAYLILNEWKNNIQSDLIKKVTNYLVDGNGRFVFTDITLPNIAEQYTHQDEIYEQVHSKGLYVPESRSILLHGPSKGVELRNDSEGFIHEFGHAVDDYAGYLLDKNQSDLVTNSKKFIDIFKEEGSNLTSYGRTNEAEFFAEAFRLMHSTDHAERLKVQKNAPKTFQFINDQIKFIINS
BoNT-A LC inh2: blocks Botulinum neurotoxin A light chain protease | AID 588499 | 0.17% of 360,000 active | multiplex microsphere protease substrate cleavage, flow cytometry | inhibition, % at 10 µM; also: plate controls were buffer without enzyme for full effect and enzyme alone for no effect
BJeLR lethal: BJeLR cell viability loss | BJeLR (HRASV12) viability, CellTiter-Glo ATP luminescence, 48 h | inhibition, % (concentration not given with the values) | 0.17% of 300,000 active | AID 1554; in the data active = inhibition above about 50%; inconclusive = no clear call, values can overlap the other calls
BoNT-A LC CP1: inhibitors of Botulinum neurotoxin A light chain protease; multiplex microsphere protease assay, flow cytometry; 3% of 720 active; inhibition, % at 10 µM; shares compounds with BoNT F protease; in the data active = inhibition above about 32%
BoNTF LC inh 1: inhibitors of Botulinum neurotoxin F light chain protease; shares compounds with BoNT F protease; multiplex microsphere protease cleavage assay, flow cytometry; inhibition, % at 10 µM; 720 tested, under 10 active; AID 602140; call rule not given here
Anthrax LF CP1: Bacillus anthracis lethal factor protease inhibition | shares compounds with BoNT F protease | multiplex microsphere protease cleavage assay, LF | inhibition, % at 10 µM | 720 tested, under 10 active; call rule not given here
* hit, by the source's call. An excerpt weighted towards active compounds, which were near 3.5% of everything screened. Rule as the data show it, unless noted: active = inhibition above about 30%; inconclusive = no clear call, values can overlap the other calls; inactive = below that.

CC(=O)N1N=C(c2ccccc2)CC1c1cccc([N+](=O)[O-])c1 (configuration not stated) was read as Autofluor counter 3748, BoNT F protease 41.9*, Anthrax LF inh2 -10.4, BoNT-A LC inh2 2.3, BJeLR lethal -1.5, BoNT-A LC CP1 -0.5, BoNTF LC inh 1 -1.0 and Anthrax LF CP1 -4.6.
For Cc1ccc(OCC2Cn3c(nc4c3c(=O)[nH]c(=O)n4C)O2)cc1C (configuration not stated) the results were Autofluor counter 3017, BoNT F protease 14.4, Anthrax LF inh2 31.3*, BoNT-A LC inh2 2.1, BJeLR lethal 9.4, BoNT-A LC CP1 -0.6, BoNTF LC inh 1 -9.9 and Anthrax LF CP1 1.7.
`CC(=O)C1C(c2ccccc2Cl)NC(=O)NC1(O)C(F)(F)F` (configuration not stated) gave Autofluor counter 5520, BoNT F protease -2.0, Anthrax LF inh2 1.8, BoNT-A LC inh2 0.0 and BJeLR lethal 2.7.
For COc1cccc(S(=O)(=O)N(C)C[C@@H]2Oc3cc(C#CCN(C)C)ccc3S(=O)(=O)N([C@H](C)CO)C[C@@H]2C)c1 the results were Autofluor counter 4367, BoNT F protease -15.5, Anthrax LF inh2 -5.5 and BoNT-A LC inh2 0.4.
COc1ccc(-c2cc(-c3cccs3)nc3sc(C#N)c(N)c23)cc1 was read as Autofluor counter 2358, BoNT F protease 7.8, Anthrax LF inh2 15.8, BoNT-A LC inh2 40.2*, BJeLR lethal 12.8, BoNT-A LC CP1 12.2, BoNTF LC inh 1 -0.6 and Anthrax LF CP1 2.3.
COc1cc(CNC(C)C23CC4CC(CC(C4)C2)C3)ccc1OCC(=O)NC(C)(C)C (configuration not stated) was read as Autofluor counter 3930, BoNT F protease -15.6, Anthrax LF inh2 4.2, BoNT-A LC inh2 -8.7 and BJeLR lethal 3.2.
Screening O=C(CC(=O)Nc1ccccc1F)Nc1ccccc1F returned Autofluor counter 4769, BoNT F protease -4.1, Anthrax LF inh2 41.5*, BoNT-A LC inh2 -4.4, BJeLR lethal -7.2, BoNT-A LC CP1 -1.7, BoNTF LC inh 1 -6.3 and Anthrax LF CP1 -3.6.
For Cc1nc(N2CCC(C)CC2)c2c(C)c(C(=O)Nc3ccc(C(F)(F)F)cc3)sc2n1 the results were Autofluor counter 2020, BoNT F protease -3.2, Anthrax LF inh2 -1.1, BoNT-A LC inh2 0.9 and BJeLR lethal -0.5.
For C#Cc1ccc(NC(=O)C2(C)CCN2C(=O)Cc2ccc(C(C)C)cc2)cc1 (configuration not stated) the results were Autofluor counter 3879, BoNT F protease -5.4, Anthrax LF inh2 -1.5 and BoNT-A LC inh2 -0.1.
For CC(C)c1ccc(-c2c(C#N)c(N)nc(SCC(=O)N3CCCCCC3)c2C#N)cc1 the results were BJeLR lethal 4.7.
For O=C(O)c1ccc(NS(=O)(=O)c2ccc(Cl)c(C(=O)Nc3ccccc3)c2)cc1 the results were Autofluor counter 3179, BoNT F protease inconclusive, Anthrax LF inh2 14.7, BoNT-A LC inh2 -0.5, BJeLR lethal 5.3, BoNT-A LC CP1 0.4, BoNTF LC inh 1 0.2 and Anthrax LF CP1 1.3.
CCOC(=O)C1=C[C@@H](C(C)C)N(S(=O)(=O)c2ccc(C)cc2)[C@H]1c1ccc(C(F)(F)F)cc1 was read as Autofluor counter 6232, BoNT F protease 3.2, Anthrax LF inh2 -5.0 and BoNT-A LC inh2 -0.6.
Cc1ccc(C)c2nc(N3CCCC3)c(C#N)cc12 was read as Autofluor counter 4615, BoNT F protease 27.2, Anthrax LF inh2 26.0, BoNT-A LC inh2 36.2*, BJeLR lethal 11.8, BoNT-A LC CP1 15.7, BoNTF LC inh 1 0.8 and Anthrax LF CP1 6.9.
`CCOC(=O)C1CCN(C(=O)c2ccc3nc(-c4ccc(OC)cc4)c(-c4ccc(OC)cc4)nc3c2)CC1` gave Autofluor counter 5131, BoNT F protease 19.5, Anthrax LF inh2 10.9, BoNT-A LC inh2 29.8*, BJeLR lethal 3.7, BoNT-A LC CP1 12.4, BoNTF LC inh 1 -2.1 and Anthrax LF CP1 3.2.
Screening CCc1ccc(OCc2nnc(SCC(=O)Nc3cccc(C(=O)N4CCOCC4)c3)o2)cc1 returned Autofluor counter 2064, BoNT F protease 46.0*, Anthrax LF inh2 0.6, BoNT-A LC inh2 4.8, BJeLR lethal 0.1, BoNT-A LC CP1 1.3, BoNTF LC inh 1 0.4 and Anthrax LF CP1 -0.2.
CCCCNC(=O)CCNS(=O)(=O)c1ccc(Br)cc1 was read as Autofluor counter 9229, BoNT F protease -10.0, Anthrax LF inh2 -3.3, BoNT-A LC inh2 0.1 and BJeLR lethal -2.3.
Screening CCCc1oc(C(=O)O)cc1CN1CCOCC1 returned Autofluor counter 8574, BoNT F protease 42.3*, Anthrax LF inh2 11.5, BoNT-A LC inh2 8.2, BJeLR lethal 3.7, BoNT-A LC CP1 -1.1, BoNTF LC inh 1 0.9 and Anthrax LF CP1 1.4.
Screening O=C(NC(Cc1ccccc1)C(=O)O)/C(=C/c1ccc(Br)cc1)NC(=O)c1ccc(Br)o1 (configuration not stated) returned Autofluor counter inconclusive, BoNT F protease -2.4, Anthrax LF inh2 2.7, BoNT-A LC inh2 1.6 and BJeLR lethal 1.0.
For Cc1ccc(NS(=O)(=O)c2ccc(Cl)c(C(=O)Nc3cccc(C(=O)O)c3)c2)cc1 the results were Autofluor counter 4199, BoNT F protease inconclusive, Anthrax LF inh2 -3.7, BoNT-A LC inh2 -2.8, BJeLR lethal -3.5, BoNT-A LC CP1 -0.9, BoNTF LC inh 1 -3.2 and Anthrax LF CP1 -2.5.
Screening O=C1C(=Cc2ccccc2O)SC(=S)N1CCCN1CCOCC1 returned Autofluor counter 4380, BoNT F protease -5.4, Anthrax LF inh2 -12.8 and BoNT-A LC inh2 -0.6.
Screening Cc1cc(-c2cccs2)c2c(N)c(C(=O)c3ccc4c(c3)OCO4)sc2n1 returned Autofluor counter 2808, BoNT F protease 16.4, Anthrax LF inh2 22.4, BoNT-A LC inh2 55.5*, BJeLR lethal 2.8, BoNT-A LC CP1 21.3, BoNTF LC inh 1 0.4 and Anthrax LF CP1 15.2.
Screening Cc1cc2cc(CNC(=O)COc3ccccc3)ccc2n1C returned Autofluor counter 2787, BoNT F protease -71.8, Anthrax LF inh2 -25.6, BoNT-A LC inh2 69.2*, BJeLR lethal -12.9, BoNT-A LC CP1 6.2, BoNTF LC inh 1 -15.2 and Anthrax LF CP1 1.7.
Screening COCC(=O)NCc1ccc2c(c1)cc(C)n2C returned Autofluor counter 1948, BoNT F protease -5.0, Anthrax LF inh2 0.6, BoNT-A LC inh2 4.6, BJeLR lethal -3.1, BoNT-A LC CP1 2.7, BoNTF LC inh 1 -5.0 and Anthrax LF CP1 -0.9.
COC(=O)c1cc(C(=O)OC)n(Cc2ccc(C)cc2)c1C was read as Autofluor counter 4313, BoNT F protease -4.3, Anthrax LF inh2 -4.6, BoNT-A LC inh2 -0.4 and BJeLR lethal 3.5.
